Drawing on PubChem BioAssay AID463173 (ICCB-Longwood Screening Facility, Harvard Medical School, 2010), this text covers survival for 101 compounds.

Out of some 52,000 compounds screened, about 4,300 (8.3%) were called active. For the sample, actives were picked, then their nearest neighbours and some compounds at random. A number with no mark means an inactive call. No stated cut-off is given here; in the data, active means survival mostly below about 52% (no sharp cut-off); inactive means mostly above about 56%.

The experiment deals with DeltatarO mutant. Put plainly: growth inhibition of S. aureus wild type versus tarO mutant, primary screen, teichoic acid synthesis inhibitors, RN4220, OD600 (AID 463173). The following applies: OD600, 18 h, active compounds read low, screened at 18.75 µg/mL (by protocol).
Turning to `Cc1cc(C)cc(OCc2cc(=O)n3cc(C)sc3n2)c1`, the survival is 81%.

Regarding `COc1cccc2sc(NC(=O)CS(=O)(=O)c3ccc(C)cc3)nc12`, the survival was 101%.

As for `COc1cc(Cl)c(C)cc1NC(=O)CC(c1ccc(F)cc1)N1Cc2ccccc2C1=O` (stereo unspecified), the survival was 0% (active). Next, `CCc1nn(CC(=O)N2CCCCC2)c(=O)c2cc3sccc3n12`: 65%; `Cn1cc(-c2cc3n(n2)CCC(=O)N3CCCC(=O)Nc2ccccc2Cl)c2ccccc21`: -5% (active); `Cn1c(=O)c2c(-c3ccccc3Br)n(CCc3ccccc3)cc2n(C)c1=O`: 45% (active). Next, `COc1ccc(N2CCN(C(=O)Nc3ccc(Cl)cc3)CC2)cc1`: 168%; `CC(=O)c1cccc(NC(=O)Cn2cc(C(=O)c3cccc(Cl)c3)c(=O)c3ccc(C)nc32)c1`: 56%; `Cc1ccc(-n2nnnc2CNC(=O)c2ccccc2)cc1C`: 144%.

As to `c1ccc(-c2nc(N3CCCCC3)c3ccccc3n2)cc1`, the survival was 96%.

With `O=C(O)c1ccc(CNCc2ccccc2Cl)s1`, the survival was 88%. Next, `O=c1oc2ccccc2c(N2CCN(c3ccccc3F)CC2)c1CN1CCCC1`: 89%; `COc1ccc(CC(NC(C)=O)C(=O)N2CCN(C(=O)Nc3ccc(C#N)cc3)CC2)cc1` (stereo unspecified): 99%; `COc1cc2c(cc1OC)C(COc1ccc(C(C)C)cc1)N(C(=O)COc1ccccc1)CC2` (stereo unspecified): 101%. Next, `Cc1cccc(C)c1NC(=O)CCS(=O)(=O)c1cccc2nonc12`: 74%; `O=C(c1cccn2c(=O)c3cc(Cl)ccc3nc12)N1CCN(c2ccccc2F)CC1`: 76%.

In the case of `Cc1ccc(S(=O)(=O)N2CCc3cc(C(=O)NCCc4ccccc4)ccc32)cc1`, the survival was 104%. With `O=C(Nc1cccc(Cl)c1)C1CCN(c2nc3ccccc3nc2C(F)(F)F)CC1`, the survival is 70%. Take `COc1cc(C(=O)OCc2cc(=O)n3ccsc3n2)cc(OC)c1OC`: the survival is -2% (active). The figure for `CCOc1ccc(NC(=O)CN(Cc2ccccc2)S(=O)(=O)c2ccc(Cl)cc2)cc1` is 78%. Consider `CCCOc1ccc(/C=C/C(=O)Nc2sc3c(c2C(=O)OCC)CCC(C)C3)cc1OC` (stereo unspecified), for which the survival was 51%. Next, `COc1ccc(NC(=O)c2ccco2)cc1NC(=O)COc1ccc(C)cc1C`: 56%; `Cc1ccc(C)c2sc(N3CCN(C(=O)c4ccco4)CC3)nc12`: 134%. Regarding `CCn1nc(C)c2c(-c3ccccc3)cc(=O)n(C(C)C(=O)NCCC(C)C)c21` (stereo unspecified), the survival was 99%. As to `CC(=O)c1ccc(N2CCN(C(=O)C3CCN(S(=O)(=O)c4cn(C)cn4)CC3)CC2)cc1`, the survival is 69%. Next, `N#Cc1ccccc1CSc1nc(N)cc(N)n1`: 106%; `CC(=O)Nc1ccc(NC(=O)c2ccc3c(c2)CCN3S(=O)(=O)c2ccc(C)cc2)cc1`: 62%; `Cc1ccc(C(=O)Nc2nnc(S(=O)(=O)N3CCCc4ccccc43)s2)cc1`: 39% (active). Next, `COc1cccc(CNC(=O)c2ccc(-c3nc(CS(=O)c4ccccc4)c(C)o3)cc2)c1` (stereo unspecified): 92%. The figure for `CCOc1ccccc1NC(=O)Cn1c(=O)n(CC(=O)NCc2ccccc2Cl)c(=O)c2sccc21` is 154%; for `CC1=Nc2cc(C(=O)NCCc3ccc(Cl)cc3)ccc2Sc2c(C)ccc(C)c21` it is 74%. In the case of `Cc1[nH]c2ccccc2c1C1(O)C(=O)Nc2ccc(Cl)cc21` (stereo unspecified), the survival is 66%. `COC(=O)c1cc2oc(C)cc2n1Cc1ccc(C)cc1`: the survival was 69%. The figure for `COc1ccc(-c2cc(C(F)(F)F)nc(NCCc3ccccc3)n2)cc1OC` is 63%; for `CC(=O)c1c(C)n(-c2cccc(Cl)c2)c2ccc(OC(=O)c3ccccc3)cc12` it is 77%.

Turning to `CCn1cc(C(=O)N(C)Cc2ccccc2)c(=O)c2cc(S(=O)(=O)N3CCc4ccccc4C3)ccc21`, the survival is 65%.

For the compound `CS(=O)(=O)c1ncc(Cl)c(C(=O)N(Cc2ccc(Cl)cc2)Cc2ccco2)n1`, the survival is 4% (active). The figure for `CCc1cc(C=Nc2ccccc2)c(O)s1` is 98%. Next, `O=C(NCCc1ccccc1)c1ccc2c(c1)CCN2S(=O)(=O)c1ccccc1`: 38% (active); `CC1=C(C(=O)Nc2ccccc2)C(c2ccncc2)n2nc(SCc3ccccc3Cl)nc2N1` (stereo unspecified): 74%. Next, `CCC(=O)Nc1cccc(-c2nc3ccccc3[nH]2)c1C`: 94%; `COc1ccc(-c2cc(C(F)(F)F)nc(SCC(=O)NCCc3ccc(OC)c(OC)c3)n2)cc1`: 59%; `CC1CCN(S(=O)(=O)c2cc(C(=O)N3CCN(c4ccccc4F)CC3)n(C)c2)CC1`: 70%.

For the compound `Cc1ccc(S(=O)(=O)Nc2c(C)nc3nc(C)[nH]n3c2=O)c(C)c1`, the survival was 117%.

In the case of `CCc1nc2nc(C)cc(Nc3cccc(C)c3C)n2n1`, the survival is 82%. The figure for `CC1CCc2sc3ncnc(NCCCN(C)C)c3c2C1` (stereo unspecified) is 117%; for `CCOc1ccc(S(=O)(=O)N(CC(=O)NCCc2ccc(OC)c(OC)c2)c2ccccc2)cc1` it is 49%. The figure for `COc1cc(NC(=O)Cn2c(=O)n(C(C)C)c(=O)c3oc4ccccc4c32)cc(OC)c1` is 47% (active). The figure for `Cc1ccc(C)c(N2CCN(C(c3ccc(F)cc3)c3nnc(-c4ccccc4)o3)CC2)c1` (stereo unspecified) is 16% (active); for `O=C(C1CCN(c2ncnc3c2nc2n3CCCCC2)CC1)N1CCN(c2ccc(Cl)cc2)CC1` it is 81%.

As to `COc1ccc(-c2csc3ncnc(Nc4cccc(OC)c4)c23)cc1`, the survival was 69%. In the case of `COC(=O)c1cc2sc(C)cc2n1Cc1nc(-c2ccc(C)cc2)oc1C`, the survival is 109%. With `Cc1ccc2oc(=O)n(CCNC(=O)Nc3ccc(Cl)cc3)c2c1`, the survival was 72%. Take `Nc1nc(SCc2ccccc2)ns1`: the survival was 53%. Next, `FC(F)(F)c1cccc(N2CCN(c3nc4ccccc4n4cnnc34)CC2)c1`: 25% (active); `CCc1nn2c(-c3ccco3)ccnc2c1-c1ccccc1`: 84%. Next, `COc1ccc(NC(=O)CSc2nnc(-c3nonc3NC(C)=O)n2-c2ccccc2)cc1`: 60% (active).

Take `COc1ccc(-c2nc3ccccc3n2Cc2ccccc2)cc1`: the survival was -1% (active). Consider `CCOc1ccc(-c2nonc2NC(=O)c2oc3c(C)c(C)ccc3c2C)cc1OCC`, for which the survival is 34% (active). Next, `Cc1ccc(NCc2nc3ccccc3n2CCOc2ccccc2C)cc1`: 3% (active). On to `COc1ccc(OC)c(-c2cc(C(=O)NCCc3ccccc3)c3c(-c4ccc(C)cc4)[nH]nc3n2)c1`, for which the survival was 67%.

Turning to `Cc1ccc(S(=O)(=O)N(CC(O)Cn2c3ccccc3c3ccccc32)c2cccc(C(=O)N(C)C)c2)cc1` (stereo unspecified), the survival is 54%. The figure for `CCOC(=O)N1N=C(C)CC1(O)c1ccccc1` (stereo unspecified) is 90%; for `Cc1ccc(Cl)cc1NC(=O)CCCn1c(=O)c2cccn2c2cccnc21` it is 100%; for `Cc1ccc(C(=O)Nc2ccc(C(=O)OCc3cc(=O)n4ccsc4n3)cc2)cc1` it is 72%.

On to `CN1CCN(C(=O)c2cnn(-c3ccc(F)cc3F)c2C2CCN(C(=O)OC(C)(C)C)CC2)CC1`, for which the survival was 80%. Next, `Cc1ccc(Oc2c(C(F)(F)F)oc3cc(OCC(=O)NC4CCCCC4)ccc3c2=O)cc1`: 46% (active); `CCc1ccc(NC(=O)c2ccc(CNS(=O)(=O)c3ccc4c(c3)C(C)(C)C(=O)N4C)cc2)cc1`: 64%.

In the case of `COc1ccc(C)c2sc(N(Cc3cccnc3)C(C)=O)nc12`, the survival was 80%. The figure for `O=C(Nc1cccnc1)c1ccccc1Oc1ccccc1` is 65% (active); for `COC(=O)c1c(NC(=O)COc2ccc(Cl)cc2)sc(C)c1C` it is 67%.

Take `Cc1cccc(OCC(=O)Nc2ccc(Cl)c(-c3nc4ccccc4[nH]3)c2)c1`: the survival is 38% (active).

Take `CCCc1nc2sc3c(c2c(=O)n1N)CCCC3`: the survival is 97%. The figure for `CSc1cccc(NC(=O)Nc2ccccc2OCc2cc(=O)n3cc(C)ccc3n2)c1` is 102%; for `COc1ccc(C(C(=O)NC2CCCC2)N(Cc2ccco2)C(=O)Cn2nc(C(F)(F)F)c3c2CCCC3)cc1` (stereo unspecified) it is 91%. The figure for `CCOc1ccc(CCNC(=O)C2Cc3ccccc3N2C(=O)CC)cc1OCC` (stereo unspecified) is 93%; for `Cc1nn(-c2ccccc2)c2[nH]c(=O)c(CNCc3cccnc3)cc12` it is 102%. With `O=C(CCCc1nc(-c2ccccc2)no1)Nc1cc(C(F)(F)F)cc(C(F)(F)F)c1`, the survival was 19% (active). Next, `O=C(C1CCN(S(=O)(=O)c2ccc(Br)s2)CC1)N1CCN(c2ccc(F)cc2)CC1`: 87%; `COC(=O)c1ccccc1NC(=O)c1cnc2c(-c3cccc(C)c3)c(C)nn2c1C`: 128%.

Regarding `COc1ccc(CC(=O)NCCc2sc(-c3cccc(F)c3)nc2C)cc1`, the survival was 68%. The figure for `COc1ccc2oc(=O)c(C(=O)Nc3ccc(O)cc3)cc2c1` is 98%; for `Cc1ccc(C)c(-c2ccc(=O)n(C(C)C(=O)Nc3ccccc3C(F)(F)F)n2)c1` (stereo unspecified) it is 41% (active); for `CC(C)c1nn2c(=O)cc(COC(=O)CNC(=O)c3ccccc3Cl)nc2s1` it is 125%.

In the case of `C=CCN=C1SC(C)C(=O)N1S(=O)(=O)c1ccccc1` (stereo unspecified), the survival is 57%. The figure for `CCc1ccc(OCC(=O)Nc2c(C(=O)c3ccc(Br)cc3)oc3ccccc23)cc1` is 85%; for `CCc1ccccc1NS(=O)(=O)c1ccc2[nH]cc(C(=O)NC3CCCC3)c(=O)c2c1` it is 33% (active). Turning to `Cc1cc(Cl)ccc1NC(=O)C1CCN(c2nnc(-n3c(C)ccc3C)s2)CC1`, the survival is 88%. Consider `CCC1CN(S(=O)(=O)c2cc(-c3cc(C)no3)ccc2OC)c2cc(C)ccc2O1` (stereo unspecified), for which the survival is 109%. The figure for `CCC(=O)Nc1nnc(S(=O)(=O)N2c3ccccc3CC2C)s1` (stereo unspecified) is 92%. On to `O=C(NC1CCCCC1)c1ccc(CSc2nc3cccnc3n2Cc2ccccc2F)cc1`, for which the survival was 93%. Regarding `Cc1ccc(-c2c(C)n3c4c(=O)n(C)c(=O)n(C)c4nc3n2CCCO)cc1`, the survival was 81%. The figure for `COc1ccc(Br)cc1S(=O)(=O)Nc1cc(-c2cn3ccccc3n2)ccc1C` is 43% (active).

`COc1ccc(-c2nc3ccccc3o2)cc1NC(=O)Cc1ccc(Cl)cc1`: the survival is 54%. Next, `CCOC(=O)c1ccc(NS(=O)(=O)c2ccc3c(c2)OCCO3)cc1`: 74%; `Fc1ccc(CNCc2ccccc2)cc1`: 99%; `COCCN(C(=O)C1CC1)c1nnc(-c2cccc(C)c2)s1`: 98%. The figure for `CC1CCN(C(=O)CSc2n[nH]c(-c3ccc(F)cc3)n2)CC1` is 92%; for `CCOc1ccc(CCNC(=O)CN2C(=O)COc3ccc(S(=O)(=O)N4CCCC4)cc32)cc1` it is 69%. In the case of `Cn1cnc(S(=O)(=O)N2CCC(C(=O)NCc3ccc(Cl)cc3)CC2)c1`, the survival was 101%.

Regarding `Cc1ccccc1CNC(=O)c1ccc(Cn2c(SCc3ccccc3)nc3cccnc32)cc1`, the survival was 0% (active).
